Source: PubChem BioAssay (several laboratories)
Most compounds without a hit are left out; they make up all but 0.96% or so of the library.
DAGLB inhibitor – diacylglycerol lipase beta (human) inhibition | 0.059% of 340,000 active | HEK293T DAGLB membrane lysate, EnzChek fluorogenic substrate | Q8NCG7 | AID 504411 | inhibition, % at 5.17 µM; in the data active = inhibition above about 34%
MIN6 prolif-1 – MIN6 beta-cell proliferation induction; proliferation, % at 10 µM; 0.29% of 330,000 active; MIN6 cells proliferation, ATPlite luminescence, 48 h; cells starved in 0.2% serum; 100% = growth in 10% serum;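 active = compounds whose signal lies at least 3.5 SD above the mean of all wells on their plate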
Rtt109 HAT inh – C. albicans Rtt109 histone acetyltransferase inhibition; Q5AAJ8; purified Rtt109/Vps75, ThioGlo CoA-SH fluorescence, 4 h; inhibition, % at 34.9 µM; 0.16% of 330,000 active;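 active = inhibition of at least 50% in every replicate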
Target sequence (Q5AAJ8 whole entry, looked up): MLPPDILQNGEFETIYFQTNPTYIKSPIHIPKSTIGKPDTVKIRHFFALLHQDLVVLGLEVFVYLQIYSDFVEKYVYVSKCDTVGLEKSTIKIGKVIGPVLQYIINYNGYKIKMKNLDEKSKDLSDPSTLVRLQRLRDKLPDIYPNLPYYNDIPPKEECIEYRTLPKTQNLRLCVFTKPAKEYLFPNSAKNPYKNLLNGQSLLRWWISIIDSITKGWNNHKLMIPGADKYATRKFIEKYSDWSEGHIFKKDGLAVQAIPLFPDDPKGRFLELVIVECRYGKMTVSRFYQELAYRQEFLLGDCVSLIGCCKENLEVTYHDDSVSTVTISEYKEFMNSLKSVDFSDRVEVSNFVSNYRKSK
V-ATPase pH – regulators of yeast V-ATPase proton transport. S. cerevisiae, pHLuorin cytosolic pH fluorescence. response, % at 10 µM. 0.37% of 350,000 active; in the data active = response mostly above about 7.3%, no sharp cut-off; inactive = mostly below about 5.4%; note: actives read high
HDAC3 inh – human HDAC3 inhibition. recombinant HDAC3, fluorogenic peptide/trypsin coupled, fluorescence. inhibition, % at 8.3 µM. 0.15% of 320,000 active. AID 2718; in the data active = inhibition above about 26%, passing the limit was not always enough
MIN6 prolif-2 – confirmation of inducers of beta-cell replication in MIN6 cells. shares compounds with MIN6 prolif-1. MIN6 beta-cell proliferation, ATPlite luminescence, 48 h; cells kept in 0.2% serum; scaled between 0.2% and 10% serum. proliferation increase, % at 50 µM. 920 tested, under 10 active. AID 463095;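 active = proliferation increase above 40% at any of the four tested concentrations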
A number is an active result.

For COc1cccc2sc(N3CCN(C(=O)c4ccco4)CC3)nc12 the results were DAGLB inhibitor inactive, MIN6 prolif-1 inactive, Rtt109 HAT inh inactive, V-ATPase pH inactive and HDAC3 inh inactive.
Cc1ccc(OCC(=O)N2CC3(C)CC2CC(C)(C)C3)cc1 (stereo not given) was read as DAGLB inhibitor inactive, MIN6 prolif-1 6.8, Rtt109 HAT inh inactive, V-ATPase pH inactive, HDAC3 inh inactive and MIN6 prolif-2 inactive.
`Cc1cccn2c(=O)c(/C=C(\C#N)C(N)=O)c(N3CCN(c4ccccc4)CC3)nc12` gave DAGLB inhibitor inactive, MIN6 prolif-1 6.9, Rtt109 HAT inh inactive, V-ATPase pH inactive, HDAC3 inh inactive and MIN6 prolif-2 inactive.
For COc1cccc2c1c(NC(=O)Nc1ccc(F)cc1F)nn2C the results were DAGLB inhibitor inactive, MIN6 prolif-1 6.8, Rtt109 HAT inh inactive, V-ATPase pH inactive, HDAC3 inh inactive and MIN6 prolif-2 inactive.
For COc1ccc(/C=C(\NC(=O)c2ccc(Cl)cc2)C(=O)NCCCN2CCOCC2)cc1OC the results were DAGLB inhibitor inactive, MIN6 prolif-1 inactive, Rtt109 HAT inh inactive, V-ATPase pH inactive and HDAC3 inh inactive.
CCC(C)(C(=O)NC1CCCC1)N(Cc1ccco1)C(=O)c1ccc2c(c1)OCO2 (stereo not given) was read as DAGLB inhibitor inactive, MIN6 prolif-1 8.7, Rtt109 HAT inh inactive, V-ATPase pH inactive, HDAC3 inh inactive and MIN6 prolif-2 inactive.
Cc1ccc(C(=O)Oc2coc(CSc3nnc(NC(=O)C4CC4)s3)cc2=O)cc1 was read as DAGLB inhibitor inactive, MIN6 prolif-1 inactive, Rtt109 HAT inh inactive, V-ATPase pH inactive and HDAC3 inh inactive.
Screening CCCS(=O)(=O)Nc1ccc2cn[nH]c2c1 returned DAGLB inhibitor inactive, MIN6 prolif-1 inactive, Rtt109 HAT inh inactive, V-ATPase pH inactive and HDAC3 inh inactive.
`C=CCn1c(Cc2c(C)[nH]c3ccccc23)nnc1SCC(=O)NCc1ccc(F)cc1` gave DAGLB inhibitor inactive, MIN6 prolif-1 6.9, Rtt109 HAT inh inactive, V-ATPase pH inactive, HDAC3 inh inactive and MIN6 prolif-2 inactive.
For CC(C)n1c(SCC(=O)Nc2ccc3c(c2)OCO3)nc2c1c(=O)n(C)c(=O)n2C the results were DAGLB inhibitor inactive, MIN6 prolif-1 inactive, Rtt109 HAT inh inactive, V-ATPase pH inactive and HDAC3 inh inactive.
For COC(=O)c1ccc(SC)cn1 the results were DAGLB inhibitor inactive, MIN6 prolif-1 11, Rtt109 HAT inh inactive, V-ATPase pH inactive, HDAC3 inh inactive and MIN6 prolif-2 inactive.
O=C(COC(=O)c1ccccc1C(=O)c1ccccc1)NCCc1ccccc1 was read as DAGLB inhibitor inactive, MIN6 prolif-1 inactive, Rtt109 HAT inh inactive, V-ATPase pH inactive and HDAC3 inh inactive.
Screening CCOC(=O)c1c(NC(=O)C2=C(C)NC(=S)NC2c2ccc(F)cc2F)sc(C)c1C (stereo not given) returned DAGLB inhibitor inactive, MIN6 prolif-1 inactive, Rtt109 HAT inh inactive, V-ATPase pH inactive and HDAC3 inh inactive.
`CC1CCCC(C)N1C(=O)c1cccc2c1-c1ccccc1/C2=N/O` (stereo not given) gave DAGLB inhibitor inactive, MIN6 prolif-1 5.5, Rtt109 HAT inh inactive, V-ATPase pH inactive, HDAC3 inh inactive and MIN6 prolif-2 inactive.
For Cc1cccc(N2CCN(C(=S)NC3CCCCC3)CC2)c1C the results were DAGLB inhibitor inactive, MIN6 prolif-1 7.9, Rtt109 HAT inh inactive, V-ATPase pH inactive, HDAC3 inh inactive and MIN6 prolif-2 inactive.
For CCN(CCO)C1CC(=O)N(c2ccccc2C)C1=O (stereo not given) the results were DAGLB inhibitor inactive, MIN6 prolif-1 inactive, Rtt109 HAT inh inactive, V-ATPase pH inactive and HDAC3 inh inactive.
Screening COc1ccc(CCc2nnc(CCC(=O)NCc3ccc4ncccc4c3)o2)cc1 returned DAGLB inhibitor inactive, MIN6 prolif-1 inactive, Rtt109 HAT inh inactive, V-ATPase pH inactive and HDAC3 inh inactive.
`CC(NC(=O)CCNS(=O)(=O)c1cccc2nsnc12)c1ccccc1` (stereo not given) gave DAGLB inhibitor inactive, MIN6 prolif-1 inactive, Rtt109 HAT inh inactive, V-ATPase pH inactive and HDAC3 inh inactive.
O=S1(=O)CC(N2CCCCC2)C1CN1CCCCC1 (stereo not given) was read as DAGLB inhibitor inactive and V-ATPase pH inactive.
Screening COC(=O)[C@H](CCSC)NC(=O)NCc1ccc(S(N)(=O)=O)cc1 returned DAGLB inhibitor inactive, MIN6 prolif-1 8.2, Rtt109 HAT inh inactive, V-ATPase pH inactive, HDAC3 inh inactive and MIN6 prolif-2 inactive.
For CN(CC(=O)NCc1cccs1)CC(=O)Nc1ccccc1Cl the results were DAGLB inhibitor inactive and V-ATPase pH inactive.
